PubChem BioAssay (NCATS)
The source made the active and inactive calls. Calls come from the whole dose curve; as a rule, active = well fitted curve in the direction sought with a large enough effect; inconclusive = small, poorly fitted or top-dose-only effect, or another doubt; inactive = no such curve, though single readings can be large or run the other way.

What follows are compounds tested against Thyrotropin receptor (Homo sapiens) (UniProt P16473) (assay: qHTS Assay for Antagonists of the Thyroid Stimulating Hormone Receptor (AID 488980)). Details: TSHR-expressing cells, cAMP antagonist read-out; series mostly up to 57.5 µM.
From the text: TSH is an alpha/beta heterodimeric glycoprotein hormone secreted from the anterior pituitary gland which belongs to the glycoprotein hormone family. The actions of TSH are mediated by a seven-transmembrane receptor, which upon TSH binding couples preferentially to the G-alpha (s) protein (Gs), resulting in activation of adenylate cyclase and increase in cyclic adenosine 3', 5' monophosphate (cAMP). The TSH receptor (THSR) is mainly expressed in thyroid follicular cells and regulates their growth and function. This cell based assay was conducted on a TSHR transfected HEK 293 cell line, measuring cAMP stimulation using antibody-based Homogeneous Time Resolved Fluorescence (HTRF).
Our goal is to identify small molecules that will inhibit (antagonize) the thyroid-stimulating hormone receptor (TSHR), a member of the 7 transmembrane-spanning receptor (7TMR) family of cell surface receptors. TSHR-mediated hyperthyroidism is important in thyroid pathology. The development of small molecule antagonists of TSHR may lead to therapeutic approaches for TSHR-mediated hyperthyroidism caused by constitutively activating mutations or stimulating auto-antibodies associated with Graves' disease. Graves' disease is the leading cause of hyperthyroidism and is caused by autoantibodies that stimulate TSHR (TsAbs) causing thyroid growth and unregulated overproduction of thyroid hormones and existing treatments have liabilities (agranulocytosis). In addition, TSHRs are known to be expressed in multiple extrathyroidal tissues including bone, brain, kidney, testis, fat and cells of the immune system but the role of the TSHR in these tissues is not clear. Therefore, TSHR antagonists/inverse agonists could be used as probes of extrathyroidal TSHR function. Finally, TSHR inverse agonists, which are a subclass of antagonists that inhibit agonist-independent (or basal or constitutive) TSHR signaling, could be used to inhibit TSH-independent signaling in patients with recurrent or metastatic thyroid cancer who are receiving thyroid hormone to suppress TSH.
An anti cAMP antibody contains a fluorescent cryptate tag (excitation 337 nm; emission 620 nm) and the acceptor is cAMP-d2 (excitation 620 nm; emission 665 nm). When antibody and cAMP-d2 interact and are excited by a 337 nm light, a FRET occurs resulting in emission at 665 nm. The assay is competition between cAMP-d2 and cAMP (from the cell lysate). The homogeneous protocol allows for one step dispense after stimulation that is automation friendly.
Step, Parameter, Value, Description
1, Cells, 3 uL, 2000 TSHR freshly harvested cells/well 1536 TC treated White solid bottom plate (Cells resuspended in 10 mM HEPES buffered HBSS and 70 uM RO 20-1724)
2, Compound, 23 nL, Libraries and controls
3, Compound, 1 uL, EC80 TSH (4 nM final)
5, Reagent, 2 uL, cAMP antibody diluted 1:20 in lysis buffer
6, Time, 30 minutes, Room temperature
7, Detector, HTRF settings, Viewlux

Sequence of Thyrotropin receptor (Homo sapiens) (P16473 whole entry, looked up): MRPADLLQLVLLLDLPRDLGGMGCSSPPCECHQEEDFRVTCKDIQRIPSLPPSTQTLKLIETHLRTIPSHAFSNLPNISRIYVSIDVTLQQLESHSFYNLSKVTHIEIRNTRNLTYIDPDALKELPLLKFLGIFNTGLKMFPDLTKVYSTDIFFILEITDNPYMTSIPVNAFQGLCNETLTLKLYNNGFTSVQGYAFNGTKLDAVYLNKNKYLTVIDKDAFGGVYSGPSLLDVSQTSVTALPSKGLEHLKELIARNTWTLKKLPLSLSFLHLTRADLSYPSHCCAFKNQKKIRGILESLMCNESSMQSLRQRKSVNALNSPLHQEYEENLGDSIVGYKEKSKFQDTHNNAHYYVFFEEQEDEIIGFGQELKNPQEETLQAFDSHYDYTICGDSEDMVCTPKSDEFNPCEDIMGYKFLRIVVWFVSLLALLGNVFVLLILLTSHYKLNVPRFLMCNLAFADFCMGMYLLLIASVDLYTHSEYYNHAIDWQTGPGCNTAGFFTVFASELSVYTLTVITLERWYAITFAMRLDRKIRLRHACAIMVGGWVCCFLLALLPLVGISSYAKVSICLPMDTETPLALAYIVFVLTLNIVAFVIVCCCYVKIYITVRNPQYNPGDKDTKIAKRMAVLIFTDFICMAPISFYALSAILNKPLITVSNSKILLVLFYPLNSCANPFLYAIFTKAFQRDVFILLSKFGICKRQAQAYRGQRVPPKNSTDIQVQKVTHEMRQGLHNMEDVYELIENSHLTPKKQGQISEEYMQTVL

SMILES | outcome
CC(C)N(CCC(=O)c1ccc2ccccc2c1)Cc1ccccc1 | inactive
Cn1cnc2c(NCc3ccccc3)nc(NCCO)nc21 | inactive
C[C@]12CCC(=O)C=C1CC[C@@H]1[C@@H]2[C@@H](O)C[C@@]2(C)[C@H]1CC[C@]2(O)C(=O)COC(=O)CCC(=O)O | inactive
O=C1NC(c2cccc([N+](=O)[O-])c2)=CCN1c1ccccc1O | inactive
NC(N)=NCCCCN=C(N)N | inactive
C[N+](C)(C)CCO | inactive
Brc1ccc([C@H]2CN3CCSC3=N2)cc1 | inactive
O=[N+]([O-])c1ccc(-c2nc(-c3ccc(F)cc3)c(-c3ccncc3)[nH]2)cc1 | inactive
COc1ccccc1N1CCN(CCN2C(=O)CC3(CCCC3)CC2=O)CC1 | inactive
CN(C)c1cc2c(Nc3ccc4c(cnn4Cc4ccccc4)c3)ncnc2cn1 | inactive
COc1cccc2c1[C@@H]1CN(CCCCn3c(=O)[nH]c4c(sc5ncc(-c6ccccc6)nc54)c3=O)C[C@@H]1CO2 | inactive
